# Rab9 promoter act: qHTS Assay for Rab9 Promoter Activators; Huh7 Rab9 promoter-luciferase reporter, luminescence, 24 h; Potency, µM (top dose mostly 9.22 µM), inactives show at the highest dose activation, negative = inhibition, usual class: activators; 2.8% of 320,000 active; further: % of control where 0% means no effect; nearly all actives have a fitted effect of over 60% in size
#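 Cell-based reporter: Huh7 stable for Rab9 promoter-driven luciferase, plated in reduced-serum medium with 10% FBS at 1500 cells/well, compound-treated 24 h at 37 °C, luminescence read after 10 min reagent.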
# NPC1 prom act: qHTS Assay for NPC1 Promoter Activators | Huh7 NPC1 promoter luciferase reporter, 24 h | Potency, µM (titrated, usually from 9.22 µM), for inactives: at the highest dose activation, actives largely listed as activators | 2.4% of 320,000 active | AID 485313, 2010; further: % of control where 0% means no effect; nearly all actives have a fitted effect of over 60% in size
#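 Cells: Huh7 expressing luciferase under the NPC1 promoter, 1500/well. Seeded 2 h, compound added, incubated 24 h at 37 °C. Luciferase reagent, 10 min ambient, then luminescence.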
# KinaseGlo FLuc: Counterscreen for Luciferase (Kinase-Glo TM) Inhibition; AID 1379, 2008; Potency, µM (series often up to 38.3 µM), without a hit: at the highest dose activity change, negative = inhibition, actives largely listed as inhibitors; Luciferin 4-monooxygenase (Photuris pensylvanica), Q27757; Kinase-Glo luciferase, ATP luminescence, 8 min; 0.28% of 200,000 active; further: on the % scale 0 is the no-effect control and ±100 the full control effect; nearly all actives have a fitted effect of over 60% in size
#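 Substrate mix (final 50 mM imidazole pH 7.2, 50 mM KCl, 7 mM MgCl2, 10 uM ATP, 0.01% Tween 20, 0.05% BSA) plus pin-tool compound, then Kinase-Glo detection mix; 8 min ambient, luminescence read.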
# SMN2 splice up: qHTS Assay for Enhancers of SMN2 Splice Variant Expression | 2.8% of 210,000 active | AID 1458, 2008 | Potency, µM (doses to about 46.1 µM), without a hit: at the top dose activity change, positive = activation, hits mostly activators | HEK293 SMN2-luciferase splicing reporter, luminescence, 30-36 h; further: % of control where 0% means no effect; nearly all actives have a fitted effect of over 55% in size
#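 qHTS luciferase splicing reporter: luminescence rises when SMN2 exon 7 is included in transfected HEK293 cells. Compound exposure lasted 30-36 h at 37C, with 4.5 mM final sodium butyrate as control, followed by a ONE-Glo read.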
# FLuc counter: qHTS profiling assay for firefly luciferase inhibitor/activator using purifed enzyme and Km concentrations of substrates (counterscreen for miR-21 project) | purified FLuc, Km substrates, luminescence inhibition | Luciferin 4-monooxygenase (Photinus pyralis), P08659 | 6.9% of 360,000 active | Potency, µM (titrated, usually from 57.5 µM), for inactives: at the top dose activity change, negative = inhibition, usual class: inhibitors;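 further: plate controls were vehicle for no effect and reference inhibitor for full effect; nearly all actives have a fitted effect of over 55% in size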
# Target sequence (P08659 whole entry, looked up): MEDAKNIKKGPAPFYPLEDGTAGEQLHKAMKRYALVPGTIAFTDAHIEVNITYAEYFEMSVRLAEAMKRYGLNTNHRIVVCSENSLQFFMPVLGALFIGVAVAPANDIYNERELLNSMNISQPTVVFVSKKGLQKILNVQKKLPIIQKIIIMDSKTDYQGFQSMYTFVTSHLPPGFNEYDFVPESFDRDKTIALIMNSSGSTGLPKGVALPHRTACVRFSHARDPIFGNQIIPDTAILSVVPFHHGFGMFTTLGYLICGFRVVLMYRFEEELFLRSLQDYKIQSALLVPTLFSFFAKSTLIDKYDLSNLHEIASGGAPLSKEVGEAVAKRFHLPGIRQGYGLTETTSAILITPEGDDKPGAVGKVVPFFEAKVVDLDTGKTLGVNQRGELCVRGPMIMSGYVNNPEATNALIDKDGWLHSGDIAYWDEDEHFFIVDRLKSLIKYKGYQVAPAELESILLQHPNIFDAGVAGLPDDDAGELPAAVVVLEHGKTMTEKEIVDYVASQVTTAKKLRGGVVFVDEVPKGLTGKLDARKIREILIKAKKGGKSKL
#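 Purified P. pyralis luciferase (10nM final) with 10uM D-luciferin and 10uM ATP (Km levels) in 50mM Tris acetate pH 7.5, 10mM Mg acetate, 0.01% Tween-20, 0.05% BSA; qHTS 6-point titration, ~60 µM downward; luminescence read.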
# ELG1 genotox: qHTS screen for small molecules that induce genotoxicity in human embryonic kidney (HEK293T) cells expressing luciferase-tagged ELG1 | HEK293T ELG1-luciferase reporter, luminescence, 16 h | Potency, µM (doses to about 46 µM), for the others: at the top dose activity change, positive = activation, actives largely listed as activators | 1.3% of 330,000 active | AID 504466, 2011; further: % of control where 0% means no effect; nearly all actives have a fitted effect of over 60% in size
#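 Quantitative HTS format in 1536-well plates. HEK293T ELG1-luciferase reporter cells receive test compound and are incubated 16 hr at 37 °C, 5% CO2; ONE-Glo added, 30 min room temperature, then luminescence read.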
# * hit, by the source's call; ? = inconclusive; / = not tested or not shown; [ ] = remark or other dose. Sampled rows, rich in hits. Any-hit rate of the full collection: about 7.5%. The call rests on the fitted dose curve; in most records, active means well fitted curve in the direction sought with a large enough effect; inconclusive means small, poorly fitted or top-dose-only effect, or another doubt; inactive means no such curve, though single readings can be large; an effect the other way counts as inactive or inconclusive. Potency means the concentration at half of the fitted maximal effect.
SMILES,Rab9 promoter act,NPC1 prom act,KinaseGlo FLuc,SMN2 splice up,FLuc counter,ELG1 genotox
O=C(c1ccc2c(c1)OCO2)N1CCc2ccccc2C1,24%,?,-9%,?,21µM*,?
COc1ccc(NC(=O)COc2cccc3c2CCN(C)C3=O)c(OC)c1,-10%,0%,/,/,1%,5%
CC[C@@]1(C(=O)OC)N[C@H](CN(C)C(=O)Nc2ccc(F)cc2)[C@@H]2C(=O)N(C)C(=O)[C@@H]21,/,/,/,/,/,-1%
COc1ccc(/C=C2\SC(=O)N(CCNC(=O)C3CC4C=CC3C4)C2=O)cc1 (stereo not drawn),0.71µM*,2.8µM*,0%,25µM*,6.7µM*,?
Cc1ccc(/C=N/NC(=O)c2c[nH]c3ccccc23)o1,27%,22%,-4%,-4%,24µM*,3%
CNC(C)C#Cc1ccc2sc3cccc(OC)c3c(=O)c2c1 (stereo not drawn),18%,6%,/,/,?,5%
Cc1ccc(NC(=O)c2cc(-c3cccs3)on2)cc1,-1%,-2%,-7%,27%,2.4µM*,11µM*
COc1cccc(/C=N/Nc2nc(Nc3ccccc3)nc(-n3nc(C)cc3C)n2)c1O,-39%,-3%,-5%,-8%,6µM*,-25%
Cc1ccccc1CN1C[C@@H]2C[C@@H](c3cnc(N4CCOCC4)s3)N3CCC[C@@]23C1=O,-32%,-4%,-2%,16µM*,-3%,-8%
CCCc1nc2ccccc2c(=O)n1CC(=O)c1ccc(F)cc1,-1%,0%,/,/,-2%,3%
CCOC(=O)N1CCc2c(sc(NCc3cccs3)c2C(=O)Nc2ccc(OC)cc2OC)C1,/,/,/,/,13µM*,/
Cc1ccc(-c2csc(NC(=O)c3cccc(N4C(=O)CCC4=O)c3)n2)o1,-4%,0%,-2%,-29%,9.5µM*,-1%
COc1ccc(/C=N/Nc2ccccc2C(=O)O)cc1Cn1cc([N+](=O)[O-])cn1,22%,27%,/,/,19µM*,12%
COc1ccc(Oc2ccc(/C=C/C(=O)c3ccc(O)cc3)cc2[N+](=O)[O-])cc1,-9%,-1%,2%,-103%,24µM*,-15%
COc1ccc(CCNc2nc(-c3ccc(NC(C)=O)cc3)cs2)cc1OC,0%,0%,-1%,-44%,?,-20%
O=C(Nc1ccccc1Oc1ccsc1C(=O)O)c1ccccc1F,-5%,2%,/,/,-4%,-5%
C/C(N)=C(/C#N)C(=O)CSc1ccccc1F,3.5µM*,?,-1%,?,?,?
CNC(C)C#Cc1ccc2c(=O)c3c(OC)cccc3oc2c1 (stereo not drawn),?,?,/,/,24µM*,?
O=C(Nc1ccc(NC(=O)c2ccccc2F)cc1)c1cccs1,3.5µM*,?,/,/,-15%,?
COc1ccccc1CCNC(=O)C(=O)NCC(c1cccs1)S(=O)(=O)c1ccc(F)cc1 (stereo not drawn),/,/,/,/,1%,/
CC1CCCCN1C(=O)COC(=O)c1cccc(NS(=O)(=O)c2ccccc2)c1 (stereo not drawn),8%,-2%,/,/,?,7%
O=C(Nc1ccc2c(c1)OCO2)Nc1ccc(Cl)cc1Cl,?,?,18%,?,4.8µM*,?
COc1cccc(C(=O)/C=C/Nc2ccc(S(=O)(=O)Nc3cccc(C(C)=O)c3)cc2)c1,-4%,-9%,4%,-45%,-1%,-18%
CSc1nc(N)n2nc(-c3ccccc3)cc2n1,2.2µM*,2µM*,/,/,3.4µM*,10µM*
O=C(O)c1ccccc1C(=O)Nc1ccc(Oc2cccc3ccccc23)cc1,-2%,-3%,2%,-8%,24µM*,-10%
SMILES,Rab9 promoter act,NPC1 prom act,KinaseGlo FLuc,SMN2 splice up,FLuc counter,ELG1 genotox
C/C(=N/NC(=O)CNC(=O)COc1ccccc1)c1ccco1,-2%,-1%,2%,-2%,1%,2%
CCCCOc1ccc(C(=O)Nc2ccc(S(=O)(=O)Nc3onc(C)c3C)cc2)cc1,-6%,-7%,/,/,17µM*,0%
COC(=O)c1ccc(C(=O)OC)c(NC(=O)Nc2ccc3c(c2)OCO3)c1,?,?,4%,?,21µM*,15µM*
NC(=O)c1ccccc1NCC(=O)c1ccc(Cl)cc1,-9%,0%,/,/,?,0%
O=C(NCc1nc(-c2ccccc2)no1)c1cccs1,-4%,1%,-6%,-11%,-2%,-1%
CC1CC1C(=O)Nc1nc(-c2ccccc2)cs1 (stereo not drawn),?,21%,-3%,-7%,24µM*,?
O=C(Nc1nnc(N2CCCCCC2)s1)Nc1cc(F)ccc1F,/,/,/,/,-7%,/
Cc1cccc(OCCSc2nnc(-c3cccs3)o2)c1,/,/,/,/,-17%,/
C/C(=N\NC(=O)c1c[nH]c2ccccc12)c1ccc(C)s1,?,3.2µM*,/,/,?,?
COc1ccc(NC(=O)CCC2CCCCC2)cc1S(=O)(=O)N1CCCCC1,-14%,-7%,/,/,-1%,-13%
O=C(Nc1ccon1)c1ccc(N2CCCCC2)c([N+](=O)[O-])c1,2µM*,2.8µM*,7%,14µM*,12µM*,16%
O=c1oc2ccccc2cc1-c1ccccc1,?,19%,0%,21%,?,?
CCOC(=O)c1c(C)[nH]c(C)c1C(=O)CSc1nnc(-c2ccco2)n1Cc1ccccc1,-2%,9%,0%,35µM*,-1%,-30%
N#CCCn1cc(C(N)=O)c(-c2ccc3ccccc3c2)n1,5%,-7%,/,/,2%,-2%
O=C(COc1ccc(Cl)cc1Cl)NC(=O)NC1CCCC1,?,?,/,/,9.5µM*,?
Cc1ccc(C(=O)Nc2nc(=O)n(C(=O)CC(C)C)s2)cc1,2%,-1%,5%,9%,?,0%
CC1CCC(=C(C#N)c2nc(-c3cc4ccccc4oc3=O)cs2)CC1 (stereo not drawn),4µM*,3.5µM*,-3%,?,2.7µM*,6.5µM*
COc1ccc(NC(=O)COc2cccc(-n3cnnn3)c2)cc1,-5%,4%,/,/,?,-2%
COc1ccc(-c2cc3c(=O)n(CC(=O)NCCCN4CCC(N5CCCCC5)CC4)nc(C)n3n2)cc1,0%,1%,/,/,-9%,5%
CCCN(CCC)CCCNC(=O)c1ccc2c(Cl)c3c(nc2c1)CCC3,0%,1%,/,/,-5%,-1%
Cc1ccc(O)c(C(=O)CC(=O)c2ccc(Cl)cc2)c1,?,15%,/,/,24µM*,?
O=C(O)/C=C/c1cn(-c2ccccc2)nc1-c1cccc([N+](=O)[O-])c1,-10%,-2%,/,/,?,3%

# Source: PubChem BioAssay (National Center for Advancing Translational Sciences (NCATS))
